Most compounds without a hit are left out; they make up all but 21% or so of the library.
IL-1B inflam inh – inhibitors of inflammasome signaling (IL-1 beta secretion); THP-1 LPS/ATP IL-1B secretion, AlphaLISA, 16 h; hits give low values; activity change, % at 57.5 µM; hit rate 4.7% among 360,000; in the data active = activity change below about -50%; inconclusive = mostly about -30% to -49%
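Secreted IL-1B measured by AlphaLISA bead assay after 16 h compound exposure of THP-1 cells; compounds (final up to 57.5 uM) added 1 h before LPS (250 ng/mL) and ATP (1.25 mM) stimulation; lower signal means less secretion.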
DRD3 agonist – activates the human D3 dopamine receptor; max activation, %; hit rate 0.58% among 410,000; P35462; AID 652048; D3R DiscoveRx beta-arrestin cells, luminescence, 90 min; in the data active = max activation above about 30%
Target sequence (P35462 whole entry, looked up): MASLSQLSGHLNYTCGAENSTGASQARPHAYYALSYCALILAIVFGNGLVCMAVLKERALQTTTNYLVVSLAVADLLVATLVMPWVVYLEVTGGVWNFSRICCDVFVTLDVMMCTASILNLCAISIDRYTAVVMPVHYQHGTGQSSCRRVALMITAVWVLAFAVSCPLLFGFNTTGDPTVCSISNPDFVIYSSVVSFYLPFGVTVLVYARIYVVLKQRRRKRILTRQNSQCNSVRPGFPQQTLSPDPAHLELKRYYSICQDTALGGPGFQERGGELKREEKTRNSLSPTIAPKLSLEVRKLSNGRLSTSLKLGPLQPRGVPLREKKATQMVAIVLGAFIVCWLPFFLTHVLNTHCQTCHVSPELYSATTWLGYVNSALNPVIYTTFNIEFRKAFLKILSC
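Agonist-mode cell screen: cells plated at 1500/well and incubated overnight at 37 °C, then exposed to library compounds for 90 min at 37 °C. Detection reagent was added for 30–60 min at room temperature, and luminescence was read.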
TDP1 cell noCPT – qHTS for Inhibitors of human tyrosyl-DNA phosphodiesterase 1 (TDP1): qHTS in cells in absence of CPT. DT40 Tdp1-/- hTDP1 cells, no CPT, ATP luminescence, 48 h. Potency, µM (series often up to 46.2 µM), usual class: inhibitors. hit rate 15% among 420,000. AID 686978, 2013; also: nearly all actives have a fitted effect of over 55% in size
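Seeded 400 DT40-hTDP1 cells/well (vehicle DMSO, no 20 nM CPT); pinned compounds; ≥48 hr at 37 °C; CellTiter-Glo luminescence as viability measure.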
D3 antag – antagonists of human D3 dopamine receptor; max response, negative = inhibition, %; D3R cells, DiscoveRx beta-arrestin luminescence, antagonist mode; hits give low values; AID 652054; hit rate 2.5% among 360,000; in the data active = max response below about -50%; inconclusive = no clear call, values can overlap the other calls
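Cells expressing the human receptor were seeded at 1500 cells/well, incubated overnight at 37 degrees C in 5% CO2, then exposed to library compounds with dopamine controls for 90 minutes at 37 degrees C before luminescent detection.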
ClpP mod – qHTS Assay for Activators of ClpP | hit rate 1.9% among 340,000 | Potency, µM (doses to about 57.5 µM) | purified B. subtilis ClpP, FRET peptide cleavage, 20 min | ATP-dependent Clp protease proteolytic subunit (Bacillus subtilis (strain 168)), P80244 | AID 651965, 2013; active = well fitted falling curve with a large enough effect; inconclusive = small, poorly fitted or top-dose-only effect; inactive = no such curve, though single readings can be large or run the other way; also: the source files actives as falling curves though it sought activators and does not explain the sign; nearly all actives have a fitted effect of over 65% in size
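Buffer: 100 mM Tris/HCl pH8, 100 mM KCl, 0.05% low protease BSA, 2.5% glycerol, 0.01% Tween-20. ClpP 10 microg/mL final; 20 min RT; delta FRET normalized to ADEP and DMSO controls.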
TDP1 cell CPT – growth inhibition of DT40 Tdp1-/-;hTDP1 cells with camptothecin (screen for TDP1 inhibitors) | hit rate 12% among 420,000 | chicken DT40 Tdp1-/-;hTDP1 cells + 20 nM CPT, ATP luminescence, 48 h | Potency, µM (titrated, usually from 46.2 µM), hits mostly inhibitors; also: nearly all actives have a fitted effect of over 55% in size
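Chicken DT40 Tdp1-/- cells complemented with human TDP1, 400 cells/well, exposed to compounds plus 20 nM camptothecin for at least 48 h at 37 C; viability read as ATP content by CellTiter-Glo luminescence.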
Hits are given with their value; i = inactive; ? = inconclusive; nt = no result shown; ! = a repeat was not active; [ ] = remark or other dose. Unless noted, calls follow the shape of the dose curve; as a rule, active = well fitted inhibition curve with a large enough effect; inconclusive = small, poorly fitted or top-dose-only effect; inactive = flat fitted curve, though single readings scatter.

SMILES	IL-1B inflam inh	DRD3 agonist	TDP1 cell noCPT	D3 antag	ClpP mod	TDP1 cell CPT
Cc1ccc(C)n1-c1ccc(C(=O)Nc2ccccc2)cc1	-65	i	26µM	i	i	?
CCNS(=O)(=O)c1ccc(OCCNS(C)(=O)=O)cc1	i	i	?	i	i	i
FC(F)(F)c1nnc(-c2ccccc2)nc1N1CCCC1	i	i	i	i	nt	i
Cc1ccc2c(CN3CCN(S(=O)(=O)c4ccc(Cl)cc4)CC3)cc(=O)oc2c1C	i	i	16µM	i	14µM	?
Cc1ccc(-n2nnnc2SCC(=O)N(CC(C)C)c2c(N)n(CC(C)C)c(=O)[nH]c2=O)cc1	-52	i	i	i	nt	i
Cc1cc(NC(=O)Cn2c(=O)nc(-c3ccccc3F)c3cc(Cl)ccc32)ccc1Br	nt	i	?	nt	i	i
CN(C)/C=C1\C(=O)ON=C1c1ccccc1	i	i	i	i	nt	i
Cc1ccc(-c2n[nH]c(=S)n2/N=C/c2ccc(C)s2)cc1	i	i	i	i	i	i
CCN(Cc1ccccc1)C(=O)C(CC(C)C)NS(=O)(=O)c1ccc2c(c1)CCN2C(C)=O (centres undefined)	nt	i	?	nt	i	?
Cc1cccc2nc(-c3ccccn3)c(Nc3ccccc3)n12	nt	i	4.11µM	nt	i	4.11µM
COc1ccc(OC)c(NC(=O)CC2Oc3ccccc3NC2=O)c1 (centres undefined)	i	i	i	i	i	i
CC(O)(c1ccc(F)c(F)c1)c1nc(-c2ccc(F)c(Cl)c2)cs1 (centres undefined)	i	i	?	i	i	?
CCOC(=O)c1cc(-c2ccccc2)n(CC(=O)Nc2ccc(OC)c(OC)c2)c1C	i	i	?	i	i	?
COc1cccc(CNC(=O)CN2N=C(c3ccc(C)cc3)CCC2=O)c1	nt	32.9	i	nt	i	i
COc1ccccc1Nc1nn2c(=O)c3ccc(C(=O)NCCC4=CCCCC4)cc3nc2s1	nt	i	3.3µM	nt	i	1.5µM
Cc1[nH]c2ccccc2c1/C=C/c1nc2ccccc2c(=O)n1-c1cccc([N+](=O)[O-])c1	i	i	18.4µM	i	i	?
Cc1cc2c(n1-c1ccc(C(=O)NCc3cccc(Br)c3)cc1)CCC(C)C2 (centres undefined)	nt	i	15µM	nt	i	?
COc1cc(O)c(C=NN2C(=O)CSC2=S)c(OC)c1	i	i	23µM	i	i	21µM
O=S(=O)(Nc1ccc2c(c1)OCO2)c1ccc(F)c(F)c1	i	i	i	i	i	i
Cc1ccccc1/C=N/N1C(=O)CSC1=S	i	i	i	i	i	i
Cc1ccc(NC(=O)CC2OC(=O)c3ccccc32)cc1S(=O)(=O)N1CCOCC1 (centres undefined)	i	i	i	i	i	i
CC1CCN(c2ccccc2NC(=O)c2cc([N+](=O)[O-])ccc2N2CCOCC2)CC1	i	i	16µM	i	i	?
Cc1cc(C=Nc2ccc(/C=C/c3ccnc4ccccc34)cc2)ccc1N(C)C	nt	nt	18µM	nt	i	16µM
C=CCNC(=O)C(=O)NCC(c1ccc2c(c1)OCO2)N1CCOCC1 (centres undefined)	i	i	i	i	i	i
Cc1ccc(S(=O)(=O)NNC(=O)c2ccc(C(=O)N(c3ccccc3)c3ccccc3)cc2)cc1	nt	nt	11µM	nt	i	16µM
N#CC(=Cc1ccncc1)c1ccccc1	-74	i	i	i	i	i
COc1ccc(NC(=O)c2ccccc2C)cc1	i	i	?	i	nt	?
CCC1(C2CCN(C(=O)c3ccccc3C)CC2)NC(=O)N(CCc2scnc2C)C1=O (centres undefined)	nt	nt	i	nt	nt	i[9.04 µM]
O=C(COc1ccccc1C(=O)Nc1ccccc1)Nc1cccc(Cl)c1	nt	nt	18µM	nt	i	18µM
